From PubChem BioAssay AID1159580 (chemical genetic matrix, 2015)
Where “and” joins values, the source holds several entries; their conditions need not be identical. Identical values can stand only once. Among all 5,500 compounds or so, about 2,000 (36%) were called active. About 18% were inconclusive and are not listed. Cut-off read from the data, not from the text of the source: active = normalized growth mostly below about 0.91 (no sharp cut-off); inconclusive = no clear call, values can overlap the other calls; inactive = mostly above about 0.92. This is one part of the list.

Assay: chemical genetic growth profiling, strain panel (AID 1159580);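 note: tested at 20 µM; growth read once vehicle control cultures reached saturation at 30 °C; 1 = growth at the plate median or of vehicle wells; lower values mean less growth of the strain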
Settings: S. cerevisiae deletion strains, growth OD

Measured: normalized growth

O=C(O[C@@H]1Cc2c(O)cc(O)cc2O[C@@H]1c1cc(O)c(=O)c2c(O)c(O)cc([C@H]3Oc4cc(O)cc(O)c4C[C@H]3O)c2c1)c1cc(O)c(O)c(O)c1
0.185 (active) and 0.996 (inactive): locus YJL095W, strain BCK1, stronger effect = lower value
inactive: locus YBR021W, strain FUR4, stronger effect = lower value 0.918 | locus YBR171W, strain sec66, stronger effect = lower value 0.938 | locus YDL005C, strain med2, stronger effect = lower value 0.949 | locus YDL185W, strain tfp1, stronger effect = lower value 0.992 | locus YDR001C, strain nth1, stronger effect = lower value 0.984 | locus YDR388W, stronger effect = lower value 0.93 | locus YDR392W, strain spt3, stronger effect = lower value 0.84 | locus YEL061C, strain CIN8 (second series), stronger effect = lower value 0.936 | locus YER110C, stronger effect = lower value 1.03 | locus YGL078C, strain dbp3, stronger effect = lower value 1.02 | locus YGL227W, strain vid30, stronger effect = lower value 0.991 | locus YHR030C, strain SLT2, stronger effect = lower value 1.01 | locus YHR079C, strain IRE1 (second series), stronger effect = lower value 0.946 | locus YHR079C, strain IRE1, stronger effect = lower value 1.03 | locus YHR094C, strain hxt1, stronger effect = lower value 1.02 | locus YIL125W, strain kgd1, stronger effect = lower value 1.04 | locus YIR030C, strain dcg1, stronger effect = lower value 0.973 | locus YJL115W, strain asf1, stronger effect = lower value 0.947 | locus YJL168C, strain set2, stronger effect = lower value 0.997
active: locus YAL021C, strain ccr4, stronger effect = lower value 0.0928 | locus YAL026C, strain drs2, stronger effect = lower value 0.46 | locus YAL030W, strain snc1, stronger effect = lower value 0.715 | locus YBL061C, strain skt5, stronger effect = lower value 0.531 | locus YBR009C, strain hhf1, stronger effect = lower value 0.556 | locus YBR023C, strain chs3, stronger effect = lower value 0.457 | locus YBR229C, strain ROT2, stronger effect = lower value 0.67 | locus YBR231C, strain swc5, stronger effect = lower value 0.427 | locus YBR279W, strain paf1, stronger effect = lower value 0.549 | locus YCL011C, strain gbp2, stronger effect = lower value 0.62 | locus YCL016C, strain dcc1, stronger effect = lower value 0.765 | locus YCL029C, strain bik1, stronger effect = lower value 0.801 | locus YCL061C, strain MRC1, stronger effect = lower value 0.765 | locus YCL069W, strain vba3, stronger effect = lower value 0.797 | locus YCR088W, strain abp1, stronger effect = lower value 0.911 | locus YDL035C, strain GPR1, stronger effect = lower value 0.224 | locus YDL040C, strain nat1, stronger effect = lower value 0.767 | locus YDL074C, strain BRE1, stronger effect = lower value 0.42 | locus YDL101C, strain DUN1, stronger effect = lower value 0.233 | locus YDL134C, strain PPH21, stronger effect = lower value 0.184 | locus YDL192W, strain arf1, stronger effect = lower value 0.828 | locus YDR069C, strain doa4, stronger effect = lower value 0.116 | locus YDR101C, strain arx1, stronger effect = lower value 0.896 | locus YDR137W, strain rgp1, stronger effect = lower value 0.497 | locus YDR150W, strain NUM1, stronger effect = lower value 0.829 | locus YDR159W, strain sac3, stronger effect = lower value 0.838 | locus YDR162C, strain NBP2, stronger effect = lower value 0.144 | locus YDR195W, strain ref2 0.814 | locus YDR297W, strain sur2, stronger effect = lower value 0.599 | locus YDR318W, strain mcm21, stronger effect = lower value 0.877 | locus YDR334W, strain swr1, stronger effect = lower value 0.571 | locus YDR335W, strain msn5, stronger effect = lower value 0.638 | locus YDR502C, strain sam2, stronger effect = lower value 0.69 | locus YEL003W, strain gim4, stronger effect = lower value 0.659 | locus YEL037C, strain rad23, stronger effect = lower value 0.709 | locus YER015W, strain faa2, stronger effect = lower value 0.292 | locus YER016W, strain bim1, stronger effect = lower value 0.859 | locus YER111C, strain swi4, stronger effect = lower value 0.694 | locus YER155C, strain BEM2 (second series), stronger effect = lower value 0.849 | locus YER155C, strain BEM2, stronger effect = lower value 0.887 | locus YER167W, strain BCK2, stronger effect = lower value 0.78 | locus YFR010W, strain ubp6, stronger effect = lower value 0.63 | locus YGL086W, strain mad1, stronger effect = lower value 0.669 | locus YGL167C, strain pmr1, stronger effect = lower value 0.422 | locus YGL173C, strain kem1, stronger effect = lower value 0.277 | locus YGL240W, strain doc1, stronger effect = lower value 0.81 | locus YGL248W, strain PDE1, stronger effect = lower value 0.474 | locus YGL253W, strain hxk2, stronger effect = lower value 0.588 | locus YGR135W, strain pre9, stronger effect = lower value 0.789 | locus YGR252W, strain gcn5, stronger effect = lower value 0.75 | locus YHR013C, strain ard1, stronger effect = lower value 0.329 | locus YHR027C, strain rpn1, stronger effect = lower value 0.191 | locus YHR129C, strain ARP1, stronger effect = lower value 0.565 | locus YHR142W, strain chs7, stronger effect = lower value 0.532 | locus YHR200W, strain rpn10, stronger effect = lower value 0.845 | locus YIL066C, strain RNR3, stronger effect = lower value 0.153 | locus YIL073C, strain SPO22, stronger effect = lower value 0.198 | locus YJL092W, strain hpr5, stronger effect = lower value 0.882 | locus YJL095W, strain BCK1 (second series), stronger effect = lower value 0.489 | locus YJL129C, strain trk1, stronger effect = lower value 0.829 | locus YJL134W, strain LCB3, stronger effect = lower value 0.825 | locus YJL154C, strain vps35, stronger effect = lower value 0.886 | locus YJL164C, strain tpk1, stronger effect = lower value 0.489 | locus YJL166W, strain qcr8, stronger effect = lower value 0.485 | locus YJL187C, strain SWE1 (second series), stronger effect = lower value 0.13 | locus YJL187C, strain SWE1, stronger effect = lower value 0.604 | locus YJR043C, strain POL32, stronger effect = lower value 0.244
